Test results reported in PubChem BioAssay (Tox21).
Inconclusive results are not listed. Entries that show only a call come without a potency. Activity calls are given as the source filed them. Calls come from the whole dose curve; as a rule, active = well fitted curve in the direction sought with a large enough effect in the repeat runs; inconclusive = weak or mixed curves; inactive = no such curve, though single readings can be large; an effect the other way counts as inactive or inconclusive.

Assays:
[1] = qHTS assay to identify small molecule antagonists of the retinoid acid receptor (RAR) signaling pathway - cell viability counter screen (AID 1159551); note: nearly all actives have a fitted effect of over 35% in size; note: potency is the fitted concentration of half-maximal effect
Procedure, shortened: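 Seed C3RL4 cells; next day add compound, then retinol to 1 uM final; incubate 6 h at 37 C; add CellTiter-Glo; read luminescence after 30 min at RT.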

[2] = qHTS assay to identify small molecule agonists of the retinoic acid receptor (RAR) signaling pathway (AID 1159553)
Procedure, shortened: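 Activation of retinol signaling was monitored via a RARE luciferase reporter in C3RL4 cells. After 6 hr compound treatment at 37 C, detection reagent was added for 30 min at room temperature before luminescence reading.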

[3] = qHTS assay to identify small molecule antagonists of the estrogen related receptor (ERR) signaling pathway - cell viability counter screen (AID 1224818);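 note: series mostly up to about 46 µM; viability measured after 17.5 h of compound exposure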
Procedure, shortened: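 In the same ERR cell assay, compound-treated wells (17.5 h, 37 C) were multiplexed with a fluorogenic viability reagent, CellTiter-Fluor, read after 30 min to flag cytotoxic substances.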

[4] = qHTS assay to identify small molecule antagonists of the retinoic acid receptor (RAR) signaling pathway (AID 1159552; note: nearly all actives have a fitted effect of over 50% in size; note: potency is the fitted concentration of half-maximal effect)
Procedure, shortened: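 Cells of the C3RL4 line were seeded, incubated overnight, then dosed with compounds in DMSO followed immediately by retinol (1 uM final). Six hours later luciferase detection reagent went in; signal was measured after 30 min at RT.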

[5] = qHTS assay to identify small molecule antagonists of the estrogen related receptor (ERR) signaling pathway from Tox21 library - cell viability counter screen (AID 1224834); note: nearly all actives have a fitted effect of over 30% in size; note: potency is the fitted concentration of half-maximal effect
Procedure, shortened: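 CellTiter-Fluor fluorescence measured; ERR cells; 17.5 h compound incubation at 37 C; 30 min reagent step.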

SMILES	Potency [1]	Potency [2]	outcome [3]	Potency [4]	Potency [5]
CCOC(=O)COC(=O)c1cc(Oc2ccc(C(F)(F)F)cc2Cl)ccc1[N+](=O)[O-]	inactive	inactive	–	–	–
Clc1ccc(Cn2c(CN3CCCC3)nc3ccccc32)cc1	inactive	inactive	inactive	–	–
O=C1OC(CN2CCOCC2)CN1/N=C/c1ccc([N+](=O)[O-])o1 (configuration not stated)	inactive	inactive	–	–	–
C=C(C)C(=O)OCC	inactive	–	–	inactive	inactive
CCOC(=O)Cc1cccc2ccccc12	inactive	–	–	inactive	inactive
CCCCCC[C@@H](O)C/C=C\CCCCCCCC(=O)OC	inactive	–	–	inactive	inactive
CC(C)=CCC/C(C)=C/CC/C(C)=C/CO	inactive	–	–	68.6 µM (active)	inactive
Nc1cccc([N+](=O)[O-])c1	inactive	inactive	–	–	inactive
COc1ccc(S(=O)(=O)N2C(=O)[C@@](c3ccccc3OC)(N3C[C@H](O)C[C@H]3C(=O)N(C)C)c3cc(Cl)ccc32)c(OC)c1	inactive	inactive	–	–	30.6 µM (active)
CN(C)c1ccc(CCO)cc1	inactive	inactive	–	–	inactive
CCC(C)c1cc(C(C)(C)C)c(O)c(C(C)(C)C)c1 (configuration not stated)	inactive	inactive	–	–	inactive
O=C(c1ccc(F)cc1)C1CCN(CCn2c(=S)[nH]c3ccccc3c2=O)CC1	inactive	–	–	inactive	29.8 µM (active)
Nc1ccc(N)c2c1C(=O)c1ccccc1C2=O	30.6 µM (active)	–	–	inactive	15.4 µM (active)
CN1CCC(=C2c3ccccc3Sc3ccccc32)CC1	inactive	inactive	–	–	–
CCC(Cl)CCC(Cl)C(Cl)CC(Cl)C(Cl)C(Cl)CCl (configuration not stated)	inactive	–	–	inactive	inactive
